Laboratory results taken from PubChem BioAssay (Tox21).
Values joined by “and” are separate entries in the source; they are usually repeats but may differ in a detail not shown here. Identical values can stand only once. A number with no mark means an inactive call. Records with an inconclusive call do not appear. A call without a number means that no potency is given here. Active and inactive are the calls of the source. Unless noted, calls come from the whole dose curve.

Experiments:
[1] = target: Aryl hydrocarbon receptor (Homo sapiens) (UniProt P35869); assay: qHTS assay to identify small molecule that activate the aryl hydrocarbon receptor (AhR) signaling pathway (AID 743085; active = well fitted curve in the direction sought with a large enough effect in the repeat runs; an effect the other way counts as inactive or inconclusive; note: nearly all actives have a fitted effect of over 15% in size; note: potency is the fitted concentration of half-maximal effect;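 for activation: HG2L7.5c1 human HepG2 liver cells with stably integrated DRE-driven firefly reporter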)
How it was run: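 A multiplexed format paired cell viability (CellTiter-Fluor fluorescence) with AhR-dependent luciferase output (ONE-Glo luminescence) in the same wells of HepG2 DRE-luc cells after 24 h compound exposure at 37C.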

[2] = qHTS assay to identify small molecule antagonists of the retinoic acid receptor (RAR) signaling pathway (AID 1159552; active = well fitted curve in the direction sought with a large enough effect in the repeat runs; an effect the other way counts as inactive or inconclusive; note: nearly all actives have a fitted effect of over 50% in size; note: potency is the fitted concentration of half-maximal effect)
How it was run: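 Antagonism of retinol-induced RARE reporter activity was measured in C3RL4 cells. Exposure to compounds and 1 uM final retinol lasted 6 hr at 37 C, with luminescence as endpoint.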

[3] = qHTS assay to identify small molecule antagonists of the estrogen related receptor (ERR) signaling pathway - cell viability counter screen (AID 1224818; active = well fitted curve in the direction sought with a large enough effect in the repeat runs; an effect the other way counts as inactive or inconclusive)
How it was run: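 Fluorescence from CellTiter-Fluor, read 30 min after reagent addition at 37 C, measured viability of ERR cells exposed to compounds for 17.5 h. Cells had settled 6 h before dosing.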

[4] = qHTS assay to identify small molecule antagonists of the estrogen related receptor (ERR) signaling pathway (AID 1224819; active = well fitted curve in the direction sought with a large enough effect in the repeat runs; an effect the other way counts as inactive or inconclusive;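 note: luminescence from an ERR-driven luciferase reporter measured with One-Glo reagent; nearly all actives have a fitted effect of over 50% in size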)
How it was run: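 Luminescence readout (One-Glo, 30 min, RT) of ERR cell line after 18 h compound exposure at 37 C; cells seeded 2,000/well, pre-incubated 6 h, compounds pinned from DMSO stocks.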

[5] = qHTS assay to identify small molecule agonists of the estrogen related receptor (ERR) signaling pathway (AID 1224820; active = well fitted curve in the direction sought with a large enough effect in the repeat runs; an effect the other way counts as inactive or inconclusive)
How it was run: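 Following a 6 h settling period, 2,000 ERR cells per well receive DMSO-dissolved compounds by pin tool and incubate 18 h at 37 C; agonist activity is scored from One-Glo luminescence read 30 min post-addition.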

[6] = test system: estrogen-related receptor alpha (ERRalpha) with PGC-1alpha coactivator, human; assay: qHTS assay to identify small molecule antagonists of the estrogen related receptor signaling pathway with the pleiotropic PPARgamma coactivator (PGC) (AID 1224821);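 note: lower luminescence signal means antagonism of PGC/ERR signalling; nearly all actives have a fitted effect of over 50% in size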
How it was run: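 Screening used NTP's PGC/ERR cells, dosed via pin tool with compound in DMSO alongside positive and negative controls. After 18 h at 37 C, One-Glo reagent sat 30 min at room temperature before luminescence detection.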

[7] = qHTS assay to identify small molecule antagonists of the estrogen related receptor signaling pathway with the pleiotropic PPARgamma coactivator (PGC) cell viability counter screen (AID 1224822; active = well fitted curve in the direction sought with a large enough effect in the repeat runs; an effect the other way counts as inactive or inconclusive)
How it was run: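 Fluorescence read-out of CellTiter-Fluor after 30 min at 37 C; PGC/ERR cells, 2,000 per well, had been exposed to DMSO-dissolved compounds for 17.5 h following a 6 h pre-incubation.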

[8] = qHTS assay to identify small molecule agonists of the estrogen related receptor signaling pathway with the pleiotropic PPARgamma coactivator (PGC) from Tox21 10K library (AID 1224842; active = well fitted curve in the direction sought with a large enough effect in the repeat runs; an effect the other way counts as inactive or inconclusive; note: nearly all actives have a fitted effect of over 15% in size)
How it was run: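 PGC/ERR reporter cells (NTP line) were seeded 2,000 per well, rested 6 h at 37 C/5% CO2, then pin-dosed with compounds in DMSO for 18 h at 37 C; luciferase read by One-Glo luminescence after 30 min at room temperature.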

[9] = qHTS assay to identify small molecule agonists of the estrogen related receptor (ERR) signaling pathway from Tox21 library (AID 1224849); settings: ERR reporter cell line, ONE-Glo luciferase, 18 h; at 92.4 µM (top of the series) unless noted; note: nearly all actives have a fitted effect of over 15% in size
How it was run: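 Luminescence readout (ONE-Glo, 30 min RT) after 18 h compound exposure at 37 C of NTP-supplied ERR reporter cells; cells were plated 6 h before compound addition by pin tool.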

[10] = A CellTox Green Cytotoxicity Assay to monitor cytotoxicity in HepG2 cells - 0 hour (AID 1224882; active = well fitted curve in the direction sought with a large enough effect in the repeat runs; an effect the other way counts as inactive or inconclusive; note: nearly all actives have a fitted effect of over 35% in size)
How it was run: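 HepG2, 600 cells/well premixed w/ CellTox Green; 5 h settle, 37 C/5% CO2; pintool cpd add (DMSO); 37 C, 40 h; fluorescence read at 0, 8, 16, 24, 32, 40 h.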

[11] = qHTS assay to identify small molecule HDAC inhibitors (AID 1259364; active = well fitted curve in the direction sought with a large enough effect in the repeat runs; an effect the other way counts as inactive or inconclusive;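 note: wild-type HCT-116 cells with endogenous class I/II HDAC activity; top concentration of the series differs between compounds; nearly all actives have a fitted effect of over 45% in size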)
How it was run: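 HCT-116 (wild type), 1,500 cells/well, overnight; compound 2 hr 37C 5% CO2; HDAC-Glo I/II reagent 30 min RT; luminescence readout.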

[12] = qHTS assay to identify small molecule agonists of the sonic hedgehog signaling (Shh) pathway (AID 1259368);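 note: NIH/3T3-derived 3T3Gli1-Luc cells carrying a stable Gli1-driven firefly luciferase reporter; nearly all actives have a fitted effect of over 15% in size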
How it was run: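 Read-out: firefly luciferase luminescence from a Gli1 response element reporter stably integrated in NIH/3T3-derived 3T3Gli1-Luc cells, measured 30 min at room temperature after reagent addition. Compound exposure lasted 24 hr at 37 C, 5% CO2.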

[13] = Caspase-3/7 induction in HepG2 cells by small molecules, qHTS assay (AID 1346978; active = well fitted curve in the direction sought with a large enough effect in the repeat runs; an effect the other way counts as inactive or inconclusive; note: nearly all actives have a fitted effect of over 15% in size)
How it was run: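 Wild-type HepG2 cells (2,000/well) were settled 5 h at 37 C, 5% CO2, then exposed to compounds in DMSO for 17 h. Caspase-3/7 activity was read by luminescence 30 min after adding Caspase-Glo 3/7 reagent at room temperature.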

[14] = Caspase-3/7 induction in CHO-K1 cells by small molecules, qHTS assay (AID 1346980; active = well fitted curve in the direction sought with a large enough effect in the repeat runs; an effect the other way counts as inactive or inconclusive; note: nearly all actives have a fitted effect of over 15% in size)
How it was run: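 Wild-type cells were seeded at 1,500 per well and settled 5 hr at 37 C, 5% CO2, then exposed to DMSO-dissolved compounds for 17 hr. Caspase-Glo 3/7 reagent was added, and luminescence was read after 30min at room temperature.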

[15] = target: Acetylcholinesterase (Homo sapiens) (UniProt P22303); assay: Acetylcholinesterase (AChE) small molecule antagonists: colormetric cell-based qHTS assay (AID 1347395); note: nearly all actives have a fitted effect of over 30% in size
How it was run: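 Homogeneous whole-cell format. SH-SY5Y cells seeded overnight, dosed with compound (30 min, 37 C, 5% CO2), then given DTNB/acetylthiocholine cocktail for 90 min at 37 C; colorimetric signal.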

[16] = target: Acetylcholinesterase (Homo sapiens) (UniProt P22303); assay: Acetylcholinesterase (AChE) small molecule antagonists: enzyme-based qHTS assay (AID 1347397); settings: Potency: AChE enzyme activity inhibition; outcome: AChE enzyme activity inhibition; note: nearly all actives have a fitted effect of over 55% in size; note: potency is the fitted concentration of half-maximal effect
How it was run: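 Compound or DMSO vehicle was pin-transferred onto recombinant human AChE (50 mU/mL as dispensed) and left 30 min at room temperature. Acetylthiocholine with DTNB then started the reaction, read colorimetrically 10 min later.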

[17] = target: Acetylcholinesterase (Homo sapiens) (UniProt P22303); assay: Acetylcholinesterase (AChE) small molecule antagonists: fluorescence cell-based qHTS assay (AID 1347398); settings: Potency: AChE activity; outcome: AChE activity; note: nearly all actives have a fitted effect of over 50% in size
How it was run: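 Using neuroblastoma SH-SY5Y cells as the enzyme source, test chemicals are preincubated 30 min at 37 C; AChE-driven acetylthiocholine cleavage is then quantified by thiocholine-dependent Thiolite Green fluorescence after 40 min at room temperature.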

[18] = target: Acetylcholinesterase (Homo sapiens) (UniProt P22303); assay: Acetylcholinesterase (AChE) small molecule antagonists: enzyme-based qHTS assay with human liver microsomes (AID 1347399); settings: Potency: qHTS inhibition; outcome: qHTS inhibition; note: nearly all actives have a fitted effect of over 60% in size; note: potency is the fitted concentration of half-maximal effect
How it was run: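 Recombinant human AChE (50 mU/mL in the enzyme mix) and human liver microsomes (0.25 mg/mL final) were preincubated with compound and NADPH (0.25 mg/mL final) for 30 min at 37 C. Acetylthiocholine/DTNB was then added; thiocholine was read colorimetrically after 10 min at room temperature.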

Aromatase (Homo sapiens) = Aromatase (Homo sapiens) (UniProt P11511); assay: qHTS assay to identify aromatase inhibitors (AID 743083; active = well fitted curve in the direction sought with a large enough effect in the repeat runs; an effect the other way counts as inactive or inconclusive; note: nearly all actives have a fitted effect of over 55% in size; note: potency is the fitted concentration of half-maximal effect)
[19] = qHTS assay to identify small molecule agonists of H2AX (AID 1224845; active = well fitted activation curve with a large enough effect in the signal ratio in the repeat runs, not every such curve was filed as active; the % refers to the signal ratio; note: potency is the fitted concentration of half-maximal effect)
How it was run: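 Wild-type CHO-K1 cells plated overnight, then exposed 3 hr at 37C to compounds at 15 concentrations (0.76% DMSO). Lysed, then HTRF anti-pH2AX(S139)-cryptate/anti-H2AX-d2 detection after 24 hr at room temperature; emissions 665 and 620 nm.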

Chain of Acetylcholinesterase (Homo sapiens) (P22303 whole entry, looked up): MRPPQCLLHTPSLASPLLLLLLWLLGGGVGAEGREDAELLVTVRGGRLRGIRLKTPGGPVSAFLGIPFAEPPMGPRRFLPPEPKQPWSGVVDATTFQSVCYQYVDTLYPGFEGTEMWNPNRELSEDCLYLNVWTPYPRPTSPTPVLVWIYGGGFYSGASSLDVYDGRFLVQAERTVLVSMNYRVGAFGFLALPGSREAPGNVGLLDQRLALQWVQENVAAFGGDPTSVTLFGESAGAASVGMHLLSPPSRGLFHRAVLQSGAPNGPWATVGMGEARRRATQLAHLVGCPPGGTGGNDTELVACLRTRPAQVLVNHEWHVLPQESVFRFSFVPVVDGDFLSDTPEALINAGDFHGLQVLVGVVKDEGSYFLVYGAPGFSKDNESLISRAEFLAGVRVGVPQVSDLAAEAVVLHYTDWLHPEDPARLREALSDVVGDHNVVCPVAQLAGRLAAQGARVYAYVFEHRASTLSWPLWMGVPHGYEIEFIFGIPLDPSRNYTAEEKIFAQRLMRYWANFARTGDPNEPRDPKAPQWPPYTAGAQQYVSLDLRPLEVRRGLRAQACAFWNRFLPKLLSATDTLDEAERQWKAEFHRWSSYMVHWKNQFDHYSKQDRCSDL
Chain of Aromatase (Homo sapiens) (P11511 whole entry, looked up): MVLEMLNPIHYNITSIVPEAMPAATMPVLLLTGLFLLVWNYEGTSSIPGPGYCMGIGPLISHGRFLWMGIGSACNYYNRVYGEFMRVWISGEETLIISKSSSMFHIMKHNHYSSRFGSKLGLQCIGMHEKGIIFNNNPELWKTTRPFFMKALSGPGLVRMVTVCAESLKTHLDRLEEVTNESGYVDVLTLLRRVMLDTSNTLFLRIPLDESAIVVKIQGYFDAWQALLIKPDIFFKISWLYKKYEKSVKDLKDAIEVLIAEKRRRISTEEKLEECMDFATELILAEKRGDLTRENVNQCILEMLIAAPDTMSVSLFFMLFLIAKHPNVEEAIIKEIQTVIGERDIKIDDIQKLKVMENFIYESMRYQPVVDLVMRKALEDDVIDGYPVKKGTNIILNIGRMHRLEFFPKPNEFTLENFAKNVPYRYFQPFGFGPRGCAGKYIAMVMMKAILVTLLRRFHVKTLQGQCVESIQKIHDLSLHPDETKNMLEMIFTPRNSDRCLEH
Chain of Aryl hydrocarbon receptor (Homo sapiens) (P35869 whole entry, looked up): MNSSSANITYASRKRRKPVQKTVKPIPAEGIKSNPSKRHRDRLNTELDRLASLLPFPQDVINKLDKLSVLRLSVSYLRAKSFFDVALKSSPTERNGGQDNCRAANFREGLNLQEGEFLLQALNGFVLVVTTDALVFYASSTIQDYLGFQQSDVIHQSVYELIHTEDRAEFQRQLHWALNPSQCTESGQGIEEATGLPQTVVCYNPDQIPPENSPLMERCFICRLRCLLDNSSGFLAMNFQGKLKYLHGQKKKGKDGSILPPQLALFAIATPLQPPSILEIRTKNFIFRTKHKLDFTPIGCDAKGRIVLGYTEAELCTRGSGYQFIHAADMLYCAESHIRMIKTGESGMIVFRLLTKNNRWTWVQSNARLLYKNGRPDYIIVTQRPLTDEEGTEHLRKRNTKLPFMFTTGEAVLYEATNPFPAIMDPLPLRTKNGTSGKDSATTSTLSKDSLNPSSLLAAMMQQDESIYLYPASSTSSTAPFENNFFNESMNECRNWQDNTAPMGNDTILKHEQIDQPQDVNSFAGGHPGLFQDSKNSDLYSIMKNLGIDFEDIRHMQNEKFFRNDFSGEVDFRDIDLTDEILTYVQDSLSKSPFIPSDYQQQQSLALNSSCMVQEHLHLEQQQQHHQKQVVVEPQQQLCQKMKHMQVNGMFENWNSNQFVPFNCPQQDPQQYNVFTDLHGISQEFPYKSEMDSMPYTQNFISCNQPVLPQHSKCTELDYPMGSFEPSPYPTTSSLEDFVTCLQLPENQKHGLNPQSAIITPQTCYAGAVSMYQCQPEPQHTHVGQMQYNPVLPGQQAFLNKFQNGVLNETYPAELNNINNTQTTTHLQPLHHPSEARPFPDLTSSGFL

Row | Compound | Potency [1] | Potency [2] | Potency [3] | Potency [4] | Potency [5] | Potency [6] | Potency [7] | Potency [8] | activity change, positive = activation [9] | Potency [10] | outcome [11] | outcome [12] | Potency [13] | outcome [14] | Potency [15] | Potency [16] | Potency [17] | Potency [18] | Potency (Aromatase (Homo sapiens)) | Potency [19]
1 | O=[N+]([O-])c1c(Cl)c(Cl)cc(Cl)c1Cl | inactive | inactive | inactive | inactive | inactive | inactive | inactive | inactive | 0.621% | inactive | inactive | inactive | inactive | inactive | inactive | inactive | inactive | inactive | – | –
2 | O=C1OC(=O)c2c(Cl)c(Cl)c(Cl)c(Cl)c21 | inactive | inactive | – | – | – | – | – | – | -2.98% | – | – | – | inactive | – | inactive | inactive | – | inactive | inactive | –
3 | Cc1nnc2n1-c1sc(CCc3ccc(CC(C)C)cc3)cc1C(c1ccccc1Cl)=NC2C (stereo not given) | inactive | 33.5 µM (active) | – | – | – | – | – | inactive | -59.4% [at 42.5 µM] | inactive | inactive | inactive | – | inactive | inactive | inactive | inactive | inactive | – | –
4 | O=C1C(I)=CC(=C(c2cc(I)c(O)c(I)c2)c2ccccc2C(=O)O)C=C1I | inactive | inactive | – | – | – | – | – | – | – | inactive | inactive | inactive | inactive | inactive | inactive | 34.7 µM (active) | inactive | inactive | inactive | inactive
5 | ClC1=C(Cl)C(Cl)(Cl)C(Cl)=C1Cl | – | inactive | – | – | – | – | – | – | – | – | – | – | inactive | – | inactive | inactive | inactive | inactive | – | –
6 | CCN(CC)C(=O)Cl | – | – | – | – | – | – | – | inactive | -1.51% | inactive | inactive | inactive | inactive | inactive | inactive | inactive | inactive | inactive | – | inactive
7 | C[C@]12CC[C@@H](O)C[C@@H]1CC[C@@H]1[C@@H]2CC[C@]2(C)C(=O)CC[C@@H]12 | – | – | – | – | – | – | – | – | – | inactive | inactive | inactive | inactive | inactive | – | – | – | – | – | inactive
8 | Nc1ccc(Cl)cc1[N+](=O)[O-] | – | inactive | – | – | – | – | – | inactive | – | – | – | – | – | – | inactive | inactive | inactive | inactive | inactive | inactive
9 | N#Cc1cc([N+](=O)[O-])ccc1N | – | inactive | – | – | – | – | – | inactive | -2.3% | inactive | inactive | inactive | inactive | inactive | inactive | inactive | inactive | inactive | – | inactive
10 | CC1COC(Cn2cncn2)(c2ccc(Oc3ccc(Cl)cc3)cc2Cl)O1 (stereo not given) | inactive | inactive | – | – | – | – | – | inactive | -64.8% | inactive | inactive | inactive | inactive | inactive | inactive | inactive | inactive | – | 30.6 µM (active) | –
11 | ClC(Cl)=C(c1ccc(Cl)cc1)c1ccccc1Cl | – | – | – | – | – | – | – | – | – | inactive | inactive | inactive | inactive | inactive | inactive | inactive | inactive | inactive | – | –
12 | Cc1c(N)cccc1[N+](=O)[O-] | – | inactive | – | – | – | – | – | – | – | – | – | – | – | – | inactive | inactive | inactive | inactive | inactive | –
13 | Cc1cc(C(C)(C)c2ccc(O)c(C)c2)ccc1O | inactive | 58.2 µM (active) | – | – | – | – | – | inactive | -66.8% | inactive | inactive | inactive | – | inactive | inactive | inactive | inactive | inactive | 65.3 µM (active) | inactive
14 | CCCCC(CC)COC(=O)c1ccc(C(=O)OCC(CC)CCCC)cc1 (stereo not given) | inactive | inactive | – | – | – | – | – | inactive | 0.923% | – | – | – | – | – | inactive | inactive | inactive | inactive | inactive | inactive
15 | O=S(=O)(C(Cl)(Cl)Cl)C(Cl)(Cl)Cl | – | 9.69 µM (active) | – | – | – | – | – | inactive | -70.9% | inactive | inactive | inactive | inactive | inactive | inactive | inactive | inactive | inactive | – | –
16 | CCOC(=O)C(O)(c1ccc(Cl)cc1)c1ccc(Cl)cc1 | 24.6 µM (active) | 30.9 µM (active) and 30.6 µM (active) | – | – | – | – | – | – | – | inactive | inactive | inactive | – | – | inactive | inactive | inactive | inactive | 4.37 µM (active) and 30.6 µM (active) | 90.7 µM (active) and 89.8 µM (active)
17 | Cc1ccc(N(SC(F)(Cl)Cl)S(=O)(=O)N(C)C)cc1 | inactive | 13.7 µM (active) | – | – | – | – | – | inactive | -74.2% | inactive | inactive | inactive | inactive | inactive | inactive | – | – | 71 µM (active) | 3.86 µM (active) | inactive
18 | CCc1cccc(CC)c1N | inactive | – | – | – | – | – | – | – | – | – | – | – | – | – | inactive | inactive | inactive | inactive | inactive | inactive
19 | CCCCC(CC)COC(=O)CCCCC(=O)OCC(CC)CCCC (stereo not given) | inactive | inactive | – | – | – | – | – | – | – | – | – | – | inactive | – | inactive | inactive | – | inactive | inactive | –
20 | Cc1cc(C)c(C(=O)P(=O)(c2ccccc2)c2ccccc2)c(C)c1 | – | inactive | – | – | – | – | – | inactive | -54.9% | inactive | inactive | inactive | inactive | inactive | inactive | inactive | inactive | inactive | – | –
